The text below walks through data of PubChem BioAssay.

The source made the active and inactive calls. How the calls were made is not given here.

A short description of the experiment: inhibition of Brca1/Bard1 split-luciferase complementation, confirmation, counter-screen for Mdm2/MdmX interaction inhibitor project, luminescence, single concentration (AID 504668). The note with it: Brca1/Bard1 bimolecular luciferase complementation counterscreen, at 8 µM, stronger effect = higher value. On the technique in general: Counterscreens check selectivity or assay interference.
`Cc1ccc(CSC(Nc2ccc(F)cc2)=C(C#N)C#N)cc1`: the inhibition (in general, the change of the read-out against control, counted positive when it falls) is 24.3% (active). As for `CC(=O)N1CCN(c2ccc(NC(=O)c3ccc([N+](=O)[O-])o3)cc2Cl)CC1`, the figure is 26.6% (active).

Consider `COc1ccccc1-c1cc(C(F)(F)F)nc(S(=O)(=O)CCCC(=O)Nc2cc(C)on2)n1`, for which the inhibition was 32.8% (active).

Turning to `O=C(N/N=C/c1cc(Br)cc(Br)c1O)c1cccc(N2CCCC2=O)c1`, the inhibition was 26.3% (active). As for `COC(=O)[C@@]1(Cc2ccccc2)[C@H]2C(=O)N(Cc3ccccc3)C(=O)[C@H]2[C@H]2CN=C(SCc3ccc(C#N)cc3)N21`, the figure is 28.4% (active). In the case of `O=C(Nc1nc(-c2ccccn2)cs1)c1ccc(F)c(S(=O)(=O)N2CCOCC2)c1`, the inhibition was 25.6% (active). Take `COc1ccc(C)cc1Nc1n[n+](-c2ccccc2)c(-c2c(OC)ccc3ccccc23)s1`: the inhibition is 29% (active).

Consider `CCOc1ccccc1CNC(=O)C1CCCN(c2nnc(C)c3c(C)n(-c4ccccc4)nc23)C1` (stereo not given), for which the inhibition was 33.6% (active). As for `O=C(Nc1ccc(Cl)cc1)Nc1ccc(N2CCCC2)c(S(=O)(=O)Nc2ccccc2Cl)c1`, the figure is 24% (active); as for `CCCCC(=O)NC(c1ccco1)c1cc(Cl)c2cccnc2c1O` (stereo not given), 28.6% (active); as for `Cc1ccccc1-c1cc(C(=O)Nc2nc3c(s2)CCCC3)c2ccccc2n1`, 34.9% (active). In the case of `N#Cc1ccc(NC(=O)Nc2ccc(Oc3ccc(NC(=O)Nc4ccc(C#N)cc4)cc3)cc2)cc1`, the inhibition was 35.1% (active). `COc1ccc(C(=O)O/N=C(\N)Cc2ccc(Cl)c(Cl)c2)cc1OC`: the inhibition was 26.9% (active).

For `COc1ccccc1NCC(=O)N/N=C/c1c(O)ccc2ccccc12`, the inhibition is 24.6% (active). Turning to `O=C(NNC(=O)c1ccccc1OCc1ccc(F)cc1)c1ccccc1O`, the inhibition was 31.1% (active). As for `O=C(NCCCO)c1c(O)c2cccc3c2n(c1=O)CCC3`, the figure is 24.6% (active); as for `COc1ccc2cc(C(=O)N/N=C/c3sc4ccccc4c3O)ccc2c1`, 32.4% (active); as for `CCOc1cc(/C=N/N=C(\N)c2nonc2N)cc(Br)c1OCc1cccc2ccccc12`, 33.4% (active).

Regarding `N=c1c2c(-c3ccccc3)c(-c3ccccc3)n(Cc3ccco3)c2ncn1Cc1ccccc1`, the inhibition was 23% (active). Then `COc1ccc(NC(=O)c2cc3c(CO)cnc(C)c3oc2=Nc2cccc(F)c2)c(OC)c1`, with 27.9% (active); and `Cn1c(=O)c(C#N)c(-c2ccc(F)cc2)c2cc(C(=O)c3cc(Cl)cc(Cl)c3O)cnc21`, with 29.6% (active); and `C[n+]1c2n(c3ccccc31)N=C(c1ccc(-c3ccccc3)cc1)CS2`, with 25.5% (active).

`C#CCOCCOCCOCCNc1nc(N2CCN(C(=O)CCCCCCCCCCNC(=O)[C@H](CO)n3cc(CCCSC)nn3)CC2)nc(N2CCN(C(=O)CCCCCCCCCCNC(=O)[C@H](CCCCN)n3cc(C[C@@H](C)CC)nn3)CC2)n1`: the inhibition is 26.6% (active).

For the compound `Cc1ccc(N=c2c([N+](=O)[O-])nn(-c3ccc4c(c3)OCCO4)n2O)cc1F`, the inhibition is 23.7% (active).

Regarding `COc1ccc([C@@H]2[C@@H]3C(=O)N(C(C)(C)C)C(=O)[C@@H]3[C@]3(Cc4ccccc4)C(=O)N(c4ccc(C(F)(F)F)cc4)C(=O)N23)cc1`, the inhibition is 27.8% (active). Then `CCCCCCCCn1c2c(c(=N)c3ccccc31)CCC2`, with 27.2% (active); and `Cc1ccc(NC(=O)c2ccccc2NS(=O)(=O)c2ccc(F)cc2)cc1S(=O)(=O)N1CCCCC1`, with 28.2% (active). On to `Cc1nc(SCC(=O)Nc2ccc(S(=O)(=O)N3CCOCC3)cc2)c2c(C)c(C)sc2n1`, for which the inhibition was 28.6% (active). Turning to `C=CCn1c(SCC(=O)Nc2ccc(F)cc2F)nc2c([nH]c3ccccc32)c1=O`, the inhibition is 26.8% (active). As for `CC1CCN(Cc2c(C(=O)N/N=C/c3ccccc3O)nnn2-c2nonc2N)CC1`, the figure is 32.5% (active).

Take `O=C(NN=C(c1ccccc1)c1ccccn1)c1ccccc1`: the inhibition was 27.4% (active). For the compound `O=C(N/N=C/c1c(O)ccc2ccccc12)c1cccnc1`, the inhibition is 29.9% (active). Then `Cc1ccc(-c2csc(=Nc3cccnc3)n2CCCn2ccnc2)cc1C`, with 24.3% (active).

`Cc1cccc(C(=O)NC(C(=O)Nc2nc(-c3ccccn3)cs2)C(C)C)c1` (stereo not given): the inhibition was 30.7% (active). Then `COc1ccccc1-n1c(-c2ccccc2)c[n+]2c1CCc1ccccc1-2`, with 29% (active); and `CCCCC(=O)NC(c1ccc(N(C)C)cc1)c1ccc2cccnc2c1O` (stereo not given), with 23.7% (active); and `CC[C@@]1(C(=O)OC)N[C@H](CN(C)C(=O)Nc2ccc(C(F)(F)F)cc2)[C@@H]2C(=O)N(Cc3ccccc3)C(=O)[C@@H]21`, with 32.2% (active).

Consider `N#C/C(=N/Nc1ccc(OC(F)(F)F)cc1)C(N)=S`, for which the inhibition was 35% (active). As for `COc1ccc(NC(=O)CSc2nc3c(sc4ccccc43)c(=O)n2CCCN2CCCC2)cc1`, the figure is 23.1% (active). Then `CCc1ccc2[nH]c3nc(N/N=C/c4ccc(O)cc4O)nnc3c2c1`, with 29.3% (active).
